Test results from PMC7862700, “An all-to-all approach to the identification of sequence-specific readers for epigenetic DNA modifications on cytosine”.

Legend:
Test in all cases: DAPPL (digital affinity profiling via proximity ligation, sequencing); 10 mM Tris-HCl pH 7.5, 50 mM NaCl, 1 mM DTT, 4% glycerol, room temperature, 30 min; GST-TFs on glutathione beads, 16-mer random dsDNA library, 0.1% formaldehyde crosslink after washing; high values mean tight binding
Details in all cases: protein: recombinant; tags: N-terminal GST; dsDNA, one strand shown
ERF = target: T1, ERF (Homo sapiens, UniProt P50548 1-548)
T1 sequence: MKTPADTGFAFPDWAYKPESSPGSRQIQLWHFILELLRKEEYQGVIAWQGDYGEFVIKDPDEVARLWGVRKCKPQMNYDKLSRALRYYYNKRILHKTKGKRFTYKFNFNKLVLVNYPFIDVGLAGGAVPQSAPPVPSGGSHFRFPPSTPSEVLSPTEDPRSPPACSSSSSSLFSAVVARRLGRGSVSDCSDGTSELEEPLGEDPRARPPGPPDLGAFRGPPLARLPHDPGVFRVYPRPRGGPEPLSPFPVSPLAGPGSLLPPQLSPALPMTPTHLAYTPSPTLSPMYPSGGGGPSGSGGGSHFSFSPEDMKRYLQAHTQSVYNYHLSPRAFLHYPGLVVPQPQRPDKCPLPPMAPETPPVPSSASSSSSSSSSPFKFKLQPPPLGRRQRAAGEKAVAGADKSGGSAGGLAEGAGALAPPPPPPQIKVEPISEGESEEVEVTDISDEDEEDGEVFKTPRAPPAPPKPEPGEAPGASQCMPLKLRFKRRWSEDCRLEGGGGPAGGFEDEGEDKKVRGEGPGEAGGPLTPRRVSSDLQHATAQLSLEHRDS
Method in brief: (§1)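 Binding signal is defined as a hexamer's read frequency for one factor over its frequency for the tag-only sample. To obtain reads, GST-fused human transcription factors were expressed in yeast, captured on glutathione beads, barcoded with DNA and pooled with that sample. Pools met 200 nmole of a 16-mer random double-stranded DNA library in Tris/NaCl/DTT/glycerol buffer for 30 min at room temperature before washing, 0.1% formaldehyde crosslinking, proximity ligation (BsaI/T4 ligase, 1 h, 37 °C), PCR and Illumina NextSeq500 sequencing.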

ETV3L = target: T2, ETV3L (Homo sapiens, UniProt Q6ZN32 1-361)
T2 sequence: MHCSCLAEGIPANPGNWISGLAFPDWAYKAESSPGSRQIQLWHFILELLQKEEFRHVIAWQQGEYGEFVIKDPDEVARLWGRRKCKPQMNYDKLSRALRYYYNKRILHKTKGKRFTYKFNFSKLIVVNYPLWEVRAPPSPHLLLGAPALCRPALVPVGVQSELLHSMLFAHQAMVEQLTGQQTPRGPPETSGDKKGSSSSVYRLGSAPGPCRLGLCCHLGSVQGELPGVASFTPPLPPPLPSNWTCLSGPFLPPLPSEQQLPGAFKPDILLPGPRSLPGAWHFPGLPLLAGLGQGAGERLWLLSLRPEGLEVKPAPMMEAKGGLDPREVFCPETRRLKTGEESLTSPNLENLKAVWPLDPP
Method in brief: as §1

ETS2 = target: T3, ETS2 (Homo sapiens, UniProt P15036 1-469)
T3 sequence: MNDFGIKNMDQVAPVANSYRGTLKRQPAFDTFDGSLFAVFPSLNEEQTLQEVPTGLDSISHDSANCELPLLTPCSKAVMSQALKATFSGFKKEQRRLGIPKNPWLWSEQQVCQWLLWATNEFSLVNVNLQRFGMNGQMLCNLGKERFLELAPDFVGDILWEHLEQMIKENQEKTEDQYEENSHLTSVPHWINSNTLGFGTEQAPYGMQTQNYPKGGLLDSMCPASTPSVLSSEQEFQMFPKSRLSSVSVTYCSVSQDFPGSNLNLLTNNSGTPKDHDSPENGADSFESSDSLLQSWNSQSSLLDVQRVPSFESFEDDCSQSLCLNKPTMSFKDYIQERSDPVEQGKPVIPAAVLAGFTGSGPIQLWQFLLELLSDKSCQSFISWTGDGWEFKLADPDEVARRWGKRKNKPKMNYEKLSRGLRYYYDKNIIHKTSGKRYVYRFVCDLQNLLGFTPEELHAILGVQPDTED
Method in brief: as §1

ETV7 = target: T4, ETV7 (Homo sapiens, UniProt Q9Y603 1-341)
T4 sequence: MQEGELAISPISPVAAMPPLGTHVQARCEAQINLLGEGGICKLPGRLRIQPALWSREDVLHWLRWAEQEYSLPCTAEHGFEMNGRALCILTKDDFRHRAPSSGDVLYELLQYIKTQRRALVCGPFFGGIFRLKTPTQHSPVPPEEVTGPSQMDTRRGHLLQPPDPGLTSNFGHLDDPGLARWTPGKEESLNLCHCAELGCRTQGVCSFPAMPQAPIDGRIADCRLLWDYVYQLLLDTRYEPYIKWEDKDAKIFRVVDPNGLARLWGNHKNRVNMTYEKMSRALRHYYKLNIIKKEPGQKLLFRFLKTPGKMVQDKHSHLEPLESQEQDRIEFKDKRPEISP
Method in brief: as §1

ELF5 = target: T5, ELF5 (Homo sapiens, UniProt Q9UKW6-2 1-255)
T5 sequence: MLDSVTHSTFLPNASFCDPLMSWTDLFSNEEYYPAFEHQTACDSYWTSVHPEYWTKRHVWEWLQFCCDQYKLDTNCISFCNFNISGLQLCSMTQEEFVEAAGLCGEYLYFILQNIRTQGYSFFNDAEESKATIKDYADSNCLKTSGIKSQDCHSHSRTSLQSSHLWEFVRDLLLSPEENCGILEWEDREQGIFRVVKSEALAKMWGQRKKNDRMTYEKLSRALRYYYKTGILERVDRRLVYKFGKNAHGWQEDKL
Method in brief: as §1

ETV3 = target: T6, ETV3 (Homo sapiens, UniProt P41162-2 1-143)
T6 sequence: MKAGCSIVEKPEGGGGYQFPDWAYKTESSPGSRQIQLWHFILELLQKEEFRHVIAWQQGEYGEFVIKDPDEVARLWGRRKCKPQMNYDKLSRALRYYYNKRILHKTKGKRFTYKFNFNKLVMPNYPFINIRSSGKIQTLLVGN
Method in brief: as §1

ETV6 = ETV6 (Homo sapiens, UniProt P41212 1-452)
Method in brief: as §1

SPDEF = target: T7, SPDEF (Homo sapiens, UniProt O95238 1-335)
T7 sequence: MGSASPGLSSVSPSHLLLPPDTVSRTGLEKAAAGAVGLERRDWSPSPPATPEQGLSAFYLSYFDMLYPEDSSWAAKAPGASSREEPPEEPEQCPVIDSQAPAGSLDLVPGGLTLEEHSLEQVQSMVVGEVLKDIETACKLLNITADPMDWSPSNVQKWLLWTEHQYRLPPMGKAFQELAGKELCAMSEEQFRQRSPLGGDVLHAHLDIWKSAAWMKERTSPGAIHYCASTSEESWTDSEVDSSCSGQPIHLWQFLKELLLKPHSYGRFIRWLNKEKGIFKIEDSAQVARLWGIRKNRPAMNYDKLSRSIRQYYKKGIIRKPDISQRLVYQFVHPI
Method in brief: as §1

ETV6, sequence (P41212 whole entry): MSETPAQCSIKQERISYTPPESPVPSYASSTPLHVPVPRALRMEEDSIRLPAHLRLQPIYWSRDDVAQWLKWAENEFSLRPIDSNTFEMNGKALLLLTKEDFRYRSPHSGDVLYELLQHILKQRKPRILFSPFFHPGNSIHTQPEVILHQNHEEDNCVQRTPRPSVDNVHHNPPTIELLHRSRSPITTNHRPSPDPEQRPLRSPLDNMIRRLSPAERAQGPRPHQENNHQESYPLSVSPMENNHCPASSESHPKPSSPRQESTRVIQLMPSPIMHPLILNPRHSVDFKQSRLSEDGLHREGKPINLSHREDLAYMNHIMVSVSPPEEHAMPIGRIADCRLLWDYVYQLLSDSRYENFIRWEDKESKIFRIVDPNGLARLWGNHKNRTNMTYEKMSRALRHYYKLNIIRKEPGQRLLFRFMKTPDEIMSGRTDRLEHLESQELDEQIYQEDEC

Sequence | binding signal (ERF) | binding signal (ETV3L) | binding signal (ETS2) | binding signal (ETV7) | binding signal (ELF5) | binding signal (ETV3) | binding signal (ETV6) | binding signal (SPDEF)
TAGCAG | 1.11 fold enrichment (6-mer frequency, TF over GST control) | 1.07 fold enrichment (6-mer frequency, TF over GST control) | 1.02 fold enrichment (6-mer frequency, TF over GST control) | 1.07 fold enrichment (6-mer frequency, TF over GST control) | 1.05 fold enrichment (6-mer frequency, TF over GST control) |  |  | 
AGGGCT | 1.1 fold enrichment (6-mer frequency, TF over GST control) | 1.06 fold enrichment (6-mer frequency, TF over GST control) | 1.02 fold enrichment (6-mer frequency, TF over GST control) | 1.12 fold enrichment (6-mer frequency, TF over GST control) | 1.05 fold enrichment (6-mer frequency, TF over GST control) | 1.06 fold enrichment (6-mer frequency, TF over GST control) | 1.09 fold enrichment (6-mer frequency, TF over GST control) | 
AAGCTG | 1.18 fold enrichment (6-mer frequency, TF over GST control) | 1.05 fold enrichment (6-mer frequency, TF over GST control) | 1.13 fold enrichment (6-mer frequency, TF over GST control) | 1.18 fold enrichment (6-mer frequency, TF over GST control) | 1.11 fold enrichment (6-mer frequency, TF over GST control) | 1.24 fold enrichment (6-mer frequency, TF over GST control) | 1.08 fold enrichment (6-mer frequency, TF over GST control) | 
ATCACA | 1.04 fold enrichment (6-mer frequency, TF over GST control) | 1.05 fold enrichment (6-mer frequency, TF over GST control) | 1.09 fold enrichment (6-mer frequency, TF over GST control) |  |  | 1.09 fold enrichment (6-mer frequency, TF over GST control) | 1.13 fold enrichment (6-mer frequency, TF over GST control) | 1.05 fold enrichment (6-mer frequency, TF over GST control)
TGATCG | 1.24 fold enrichment (6-mer frequency, TF over GST control) | 1.09 fold enrichment (6-mer frequency, TF over GST control) | 1.03 fold enrichment (6-mer frequency, TF over GST control) | 1.03 fold enrichment (6-mer frequency, TF over GST control) | 1.04 fold enrichment (6-mer frequency, TF over GST control) | 1.11 fold enrichment (6-mer frequency, TF over GST control) | 1.12 fold enrichment (6-mer frequency, TF over GST control) | 
TCCCAG | 1.05 fold enrichment (6-mer frequency, TF over GST control) | 1.08 fold enrichment (6-mer frequency, TF over GST control) |  | 1.16 fold enrichment (6-mer frequency, TF over GST control) | 1.12 fold enrichment (6-mer frequency, TF over GST control) | 1.07 fold enrichment (6-mer frequency, TF over GST control) |  | 1.07 fold enrichment (6-mer frequency, TF over GST control)
